This note sets out measurements from PubChem BioAssay (EPA / NIEHS).

What all share (conditions): mRNA level, 48 h; actives raise or lower the signal
Read-out in test [1]: Protein phosphatase 2A (PPP2R4), PTPA (gene 5524)
The test can be described thus: LTEA_HepaRG_PPP2R4: Life Technologies and Expression Analysis (LTEA) Assay for Protein phosphatase 2A (PPP2R4) using HepaRG (AID 2283522). The method in brief: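 Using HepaRG cultures maintained in 0.5% DMSO, chemicals are tested 48 h at up to 100 uM in duplicate. Induction or suppression of PPP2R4 mRNA, measured by qRT-PCR, is fitted bidirectionally against the vehicle baseline.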

Read-out in test [2]: Phosphatase and tensin (PTEN), PTEN (gene 5728)
Briefly: LTEA_HepaRG_PTEN: Life Technologies and Expression Analysis (LTEA) Assay for Phosphatase and tensin (PTEN) using HepaRG (AID 2283523). A digest of the protocol:
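Read-out: TaqMan qRT-PCR of PTEN transcript, normalized to three housekeeping genes, fitted in both directions against 0.5% DMSO. Differentiated human HepaRG cultures received chemicals for 48 h, eight-point half-log series topping at 100 uM.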

Read-out in test [3]: solute carrier (SLC22A1), SLC22A1 (gene 6580)
Briefly: LTEA_HepaRG_SLC22A1: Life Technologies and Expression Analysis (LTEA) Assay for solute carrier (SLC22A1) using HepaRG (AID 2283524). A digest of the protocol:
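Transcript level of SLC22A1 quantified by qRT-PCR (normalized to three housekeeping genes) after 48 h chemical exposure of HepaRG cells, eight concentrations up to 100 µM, half-log steps, 0.5% DMSO vehicle. Gain or loss relative to DMSO fitted bidirectionally.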

Read-out in test [4]: Pyruvate Dehydrogenase Kinase 4 (PDK4), PDK4 (gene 5166)
Briefly: LTEA_HepaRG_PDK4: Life Technologies and Expression Analysis (LTEA) Assay for Pyruvate Dehydrogenase Kinase 4 (PDK4) using HepaRG (AID 2283525). A digest of the protocol: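 Readout is qRT-PCR of PDK4 transcript, normalized to three housekeeping genes, with bidirectional fitting against 0.5% DMSO vehicle. Differentiated HepaRG cells were treated 48 h in serum-free induction medium, duplicate wells, eight-point half-log series topping at 100 uM.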

Read-out in test [5]: NAD(P)H dehydrogenase [quinone] 1 (NQO1), NQO1 (gene 1728)
Briefly: LTEA_HepaRG_NQO1: Life Technologies and Expression Analysis (LTEA) Assay for NAD(P)H dehydrogenase [quinone] 1 (NQO1) using HepaRG (AID 2283526). A digest of the protocol: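 In this assay, gene expression is read by qRT-PCR after 48 h exposure of HepaRG cells to eight concentrations (max 100 uM, half-log) in 0.5% DMSO. Each chemical runs in duplicate, and activity is scored relative to vehicle.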

Read-out in test [6]: Nuclear factor erythroid 2-related factor 2 (Homo sapiens) (UniProt Q16236)
Briefly: LTEA_HepaRG_NFE2L2: Life Technologies and Expression Analysis (LTEA) Assay for Nuclear factor erythroid 2-related factor 2 (NFE2L2) Transcription Factor using HepaRG (AID 2283527).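 For outcome: TaqMan qRT-PCR transcript level normalised to ACTB GAPDH and POLR2A housekeeping genes.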 A digest of the protocol: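 NFE2L2 transcript level was read by qRT-PCR (housekeeping ACTB/GAPDH/POLR2A normalisation) after 48 h chemical treatment of HepaRG in serum-free induction medium. Duplicate 8-point half-log curves, top 100 uM, 0.5% DMSO vehicle; up- or down-regulation fitted against vehicle.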

Read-out in test [7]: succinate dehydrogenase complex iron sulfur subunit B (SDHB), SDHB (gene 6390)
The test can be described thus: LTEA_HepaRG_SDHB: Life Technologies and Expression Analysis (LTEA) Assay for succinate dehydrogenase complex iron sulfur subunit B (SDHB) using HepaRG (AID 2283528). The method in brief:
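HepaRG cells (~100,000/well, plated 48 h) exposed in duplicate for 48 h in serum-free induction medium to 8-point half-log series from 100 uM in 0.5% DMSO; mRNA by qRT-PCR normalised to ACTB, GAPDH, POLR2A; bidirectional fit versus DMSO.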

Read-out in test [8]: Signal transducer and activator of transcription 3 (Homo sapiens) (UniProt P40763)
The test can be described thus: LTEA_HepaRG_STAT3: Life Technologies and Expression Analysis (LTEA) Assay for Signal transducer and activator of transcription (STAT3) using HepaRG (AID 2283529). The method in brief:
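STAT3 transcript quantified by qRT-PCR against three housekeeping genes (ACTB, GAPDH, POLR2A), fitted both directions relative to DMSO. HepaRG cultures exposed 48 h to eight half-log concentrations, top 100 uM, 0.5% DMSO, serum-free induction medium.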

Read-out in test [9]: solute carrier (SLCO1B1), SLCO1B1 (gene 10599)
Briefly: LTEA_HepaRG_SLCO1B1: Life Technologies and Expression Analysis (LTEA) Assay for solute carrier (SLCO1B1) using HepaRG (AID 2283530). The method in brief: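 SLCO1B1 transcript levels were quantified by TaqMan qRT-PCR using three housekeeping genes for normalization. This followed 48 h chemical exposure (100 uM top, half-log, 8 points, 0.5% DMSO) of HepaRG liver cells, with gain or loss fitted relative to DMSO.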

Read-out in test [10]: sulfotransferase 2A1 (SULT2A1), SULT2A1 (gene 6822)
The test can be described thus: LTEA_HepaRG_SULT2A1: Life Technologies and Expression Analysis (LTEA) Assay for sulfotransferase 2A1 (SULT2A1) using HepaRG (AID 2283531). The method in brief: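 Expression change of SULT2A1, by qRT-PCR with three housekeeping-gene normalization, was scored bidirectionally versus DMSO. Cells: differentiated HepaRG, dosed in duplicate for 48 h across 8 points, highest 100 µM, half-log dilution, 0.5% DMSO.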

Read-out in test [11]: Transforming Growth Factor (TGFB1), TGFB1 (gene 7040)
The test can be described thus: LTEA_HepaRG_TGFB1: Life Technologies and Expression Analysis (LTEA) Assay for Transforming Growth Factor (TGFB1) Transporter using HepaRG (AID 2283533). The method in brief: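 TGFB1 transcript measured by qRT-PCR with normalisation to three housekeeping genes (ACTB, GAPDH, POLR2A); human HepaRG line treated in duplicate for 48 hr with an 8-point series topping at 100 uM, 0.5% DMSO vehicle, bidirectionally fitted.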

Read-out in another test: TIMP1, TIMP1 (gene 7076)
The test can be described thus: LTEA_HepaRG_TIMP1: Life Technologies and Expression Analysis (LTEA) Assay for TIMP1 using HepaRG (AID 2283534). A digest of the protocol:
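Bidirectional change in TIMP1 transcript versus 0.5% DMSO, measured by TaqMan qRT-PCR with three housekeeping genes for normalization. HepaRG human liver cells dosed 48 h in duplicate, top concentration 100 uM with half-log dilutions.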

Read-out in test [12]: Tumor necrosis factor receptor 1 (TNFRSF1A), TNFRSF1A (gene 7132)
The test can be described thus: LTEA_HepaRG_TNFRSF1A: Life Technologies and Expression Analysis (LTEA) Assay for Tumor necrosis factor receptor 1 (TNFRSF1A) using HepaRG (AID 2283535). A digest of the protocol:
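mRNA measured by qRT-PCR (TaqMan, Fluidigm arrays) against ACTB/GAPDH/POLR2A housekeepers after 48 h chemical exposure of HepaRG cells. Top concentration 100 uM, half-log 8-point series, duplicates; vehicle 0.5% DMSO, both fit directions.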

Read-out in test [13]: Thyroid Hormone Responsive (THRSP), THRSP (gene 7069)
The test can be described thus: LTEA_HepaRG_THRSP: Life Technologies and Expression Analysis (LTEA) Assay for Thyroid Hormone Responsive (THRSP) using HepaRG (AID 2283536). The method in brief:
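THRSP transcript quantified by Fluidigm qRT-PCR against three housekeeping genes after 48 h chemical exposure of HepaRG cells in serum-free induction medium; eight-point half-log series, top 100 uM, 0.5% DMSO vehicle, duplicate wells.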

Read-out in test [14]: Cellular tumor antigen p53 (Homo sapiens) (UniProt P04637)
The test can be described thus: LTEA_HepaRG_TP53: Life Technologies and Expression Analysis (LTEA) Assay for Tumor Protein P53 (TP53) using HepaRG (AID 2283537). A digest of the protocol: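 Differentiated HepaRG cells in serum-free induction medium exposed 48 h in duplicate to 8 half-log concentrations, top 100 uM, 0.5% DMSO. TP53 mRNA by TaqMan qRT-PCR (Fluidigm), normalized to ACTB, GAPDH, POLR2A; fitted bidirectionally versus DMSO.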

Read-out in test [15]: UDP glucuronosyltransferase (UGT1A1), UGT1A1 (gene 54658)
The test can be described thus: LTEA_HepaRG_UGT1A1: Life Technologies and Expression Analysis (LTEA) Assay for UDP glucuronosyltransferase (UGT1A1) using HepaRG (AID 2283538). The method in brief:
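mRNA induction or loss of UGT1A1, by TaqMan qRT-PCR, in duplicate HepaRG wells after 48 h exposure to half-log dilutions topping at 100 uM; DMSO (0.5%) served as baseline.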

Read-out in test [16]: UDP glucuronosyltransferase (UGT1A6), UGT1A6 (gene 54578)
The test can be described thus: LTEA_HepaRG_UGT1A6: Life Technologies and Expression Analysis (LTEA) Assay for UDP glucuronosyltransferase (UGT1A6) using HepaRG (AID 2283539). A digest of the protocol: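 Expression was quantified by TaqMan qRT-PCR on Fluidigm arrays with ACTB/GAPDH/POLR2A normalization and bidirectional fitting against 0.5% DMSO. HepaRG cells (~100,000/well) were treated in duplicate for 48 h at eight half-log concentrations up to 100 uM in serum-free induction medium.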

Read-out in test [17]: X-box binding protein 1 (XBP1), XBP1 (gene 7494)
Briefly: LTEA_HepaRG_XBP1: Life Technologies and Expression Analysis (LTEA) Assay for X-box binding protein 1 (XBP1) using HepaRG (AID 2283540). A digest of the protocol:
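XBP1 transcript by qRT-PCR (housekeeping-normalized: ACTB, GAPDH, POLR2A) after 48 h chemical treatment of HepaRG cells, 8-point half-log series topping at 100 uM, vehicle 0.5% DMSO. Gain and loss of signal fitted relative to DMSO.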

Read-out in test [18]: Nuclear factor NF-kappa-B p105 subunit (Homo sapiens) (UniProt P19838)
The test can be described thus: LTEA_HepaRG_NFKB1: Life Technologies and Expression Analysis (LTEA) Assay for Nuclear Factor Kappa B Subunit 1 (NFKB1) using HepaRG (AID 2283521). The method in brief:
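Differentiated human HepaRG cells in serum-free induction medium with 0.5% DMSO were exposed for 48 h to eight half-log concentrations, top 100 uM, in duplicate. NFKB1 mRNA measured by Fluidigm TaqMan qRT-PCR, normalised to ACTB, GAPDH and POLR2A; bidirectional fit versus DMSO.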

Calls of active or inactive are those of the source. Rule for the calls: active = hit-call score of the fitted dose curve at least 0.9, where 1 is the maximum; inactive = score below 0.9.

Sequence of Signal transducer and activator of transcription 3 (Homo sapiens) (P40763 whole entry, looked up): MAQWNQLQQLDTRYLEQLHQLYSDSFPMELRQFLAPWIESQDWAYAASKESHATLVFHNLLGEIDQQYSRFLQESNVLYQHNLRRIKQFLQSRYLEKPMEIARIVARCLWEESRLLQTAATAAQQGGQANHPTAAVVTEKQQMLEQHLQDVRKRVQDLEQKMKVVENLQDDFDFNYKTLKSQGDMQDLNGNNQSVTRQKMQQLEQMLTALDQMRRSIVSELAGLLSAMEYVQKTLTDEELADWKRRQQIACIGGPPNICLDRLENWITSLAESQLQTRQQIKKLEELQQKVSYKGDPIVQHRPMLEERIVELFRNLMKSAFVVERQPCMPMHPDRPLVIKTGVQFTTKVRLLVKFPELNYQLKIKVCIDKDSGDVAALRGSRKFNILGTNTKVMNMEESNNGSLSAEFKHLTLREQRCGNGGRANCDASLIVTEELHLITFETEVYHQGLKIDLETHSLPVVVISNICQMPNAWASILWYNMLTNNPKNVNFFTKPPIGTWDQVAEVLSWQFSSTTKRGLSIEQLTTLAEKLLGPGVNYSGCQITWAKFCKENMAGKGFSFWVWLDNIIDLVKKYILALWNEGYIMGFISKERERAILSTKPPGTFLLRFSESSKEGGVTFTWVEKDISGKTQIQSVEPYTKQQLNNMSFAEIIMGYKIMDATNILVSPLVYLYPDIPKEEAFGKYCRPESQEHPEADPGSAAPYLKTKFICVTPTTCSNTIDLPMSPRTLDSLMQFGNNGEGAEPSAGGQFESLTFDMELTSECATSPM
Sequence of Nuclear factor erythroid 2-related factor 2 (Homo sapiens) (Q16236 whole entry, looked up): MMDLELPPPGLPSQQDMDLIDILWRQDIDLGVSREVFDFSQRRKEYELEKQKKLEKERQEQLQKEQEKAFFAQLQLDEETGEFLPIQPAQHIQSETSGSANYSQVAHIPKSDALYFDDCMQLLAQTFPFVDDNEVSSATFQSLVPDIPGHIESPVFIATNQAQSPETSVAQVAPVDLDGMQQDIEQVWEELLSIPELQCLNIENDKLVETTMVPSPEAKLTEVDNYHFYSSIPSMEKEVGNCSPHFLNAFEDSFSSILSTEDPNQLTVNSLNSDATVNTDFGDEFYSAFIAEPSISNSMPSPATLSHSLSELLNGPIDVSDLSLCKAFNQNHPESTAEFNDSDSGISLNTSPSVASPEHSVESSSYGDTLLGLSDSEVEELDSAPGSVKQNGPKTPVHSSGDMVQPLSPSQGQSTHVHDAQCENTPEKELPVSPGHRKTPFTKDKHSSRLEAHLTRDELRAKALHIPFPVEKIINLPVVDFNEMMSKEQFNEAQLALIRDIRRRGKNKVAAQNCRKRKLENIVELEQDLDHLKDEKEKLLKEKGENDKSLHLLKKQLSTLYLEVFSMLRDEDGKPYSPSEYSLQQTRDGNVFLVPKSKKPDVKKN
Sequence of Cellular tumor antigen p53 (Homo sapiens) (P04637 whole entry, looked up): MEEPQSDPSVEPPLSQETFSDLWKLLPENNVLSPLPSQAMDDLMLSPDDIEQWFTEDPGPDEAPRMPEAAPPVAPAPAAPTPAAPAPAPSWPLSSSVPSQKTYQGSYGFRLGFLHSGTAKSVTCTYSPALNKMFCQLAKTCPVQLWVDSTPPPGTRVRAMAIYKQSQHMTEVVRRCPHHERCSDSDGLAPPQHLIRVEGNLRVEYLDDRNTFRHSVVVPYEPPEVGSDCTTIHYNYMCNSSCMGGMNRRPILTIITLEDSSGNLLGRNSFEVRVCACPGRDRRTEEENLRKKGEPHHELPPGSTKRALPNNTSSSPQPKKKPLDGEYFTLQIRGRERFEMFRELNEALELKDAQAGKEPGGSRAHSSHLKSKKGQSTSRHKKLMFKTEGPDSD
Sequence of Nuclear factor NF-kappa-B p105 subunit (Homo sapiens) (P19838 whole entry, looked up): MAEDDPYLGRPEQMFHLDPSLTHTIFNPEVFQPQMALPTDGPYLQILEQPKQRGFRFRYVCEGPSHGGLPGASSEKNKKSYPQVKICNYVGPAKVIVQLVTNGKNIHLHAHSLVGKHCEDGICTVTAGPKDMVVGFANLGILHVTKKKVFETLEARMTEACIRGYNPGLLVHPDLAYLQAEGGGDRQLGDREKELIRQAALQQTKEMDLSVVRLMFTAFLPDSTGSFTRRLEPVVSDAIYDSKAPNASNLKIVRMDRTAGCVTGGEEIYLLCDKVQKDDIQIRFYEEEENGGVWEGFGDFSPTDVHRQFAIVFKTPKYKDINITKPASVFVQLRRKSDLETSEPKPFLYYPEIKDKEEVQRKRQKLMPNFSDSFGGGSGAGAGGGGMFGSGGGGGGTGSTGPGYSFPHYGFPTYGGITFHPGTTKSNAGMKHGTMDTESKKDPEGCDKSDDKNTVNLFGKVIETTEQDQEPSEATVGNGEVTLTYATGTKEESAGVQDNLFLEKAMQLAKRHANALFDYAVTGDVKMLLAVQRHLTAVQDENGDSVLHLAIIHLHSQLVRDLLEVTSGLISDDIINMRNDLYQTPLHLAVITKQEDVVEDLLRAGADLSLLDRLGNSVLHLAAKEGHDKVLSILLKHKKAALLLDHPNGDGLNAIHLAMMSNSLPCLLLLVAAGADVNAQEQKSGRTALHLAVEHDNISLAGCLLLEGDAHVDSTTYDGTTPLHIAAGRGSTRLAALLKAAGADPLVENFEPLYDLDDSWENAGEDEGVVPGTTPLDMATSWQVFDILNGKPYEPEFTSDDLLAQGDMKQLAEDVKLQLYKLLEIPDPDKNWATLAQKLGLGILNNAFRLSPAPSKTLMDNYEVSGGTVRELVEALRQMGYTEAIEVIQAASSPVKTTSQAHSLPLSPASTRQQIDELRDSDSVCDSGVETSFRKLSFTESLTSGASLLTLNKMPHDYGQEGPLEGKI

In the case of `CC1(C)C(=O)N(Cl)C(=O)N1Cl`, the outcome in test [1], in test [2], in test [3], in test [4], in test [5] and in test [6] was inactive. The outcome was “inactive” in test [7]; “inactive” in test [8]; “inactive” in [9]; “inactive” in test [10]; “inactive” in test [11]; “inactive” with TIMP1, TIMP1 (gene 7076). Moreover, the call in test [12], in test [13], in [14], in test [15], in [16] and in test [17] was inactive.
For orientation: AC50 means the concentration giving half of the maximal activity seen. As for `COc1cc(C(C)C)c2c(c1)S(=O)(=O)N(COc1cc(=O)n3cccc(OCCN4CCCCC4)c3n1)C2=O`, the call in test [18], in test [1], in [4], in test [5], in test [7] and in test [8] was inactive. Further, the call in test [11], in [12] and in test [17] was inactive. Also, the AC50 is 22.6 µM (active) in [2]; 20.8 µM (active) in [3]; 22.8 µM (active) in [6]; 21.1 µM (active) in [9]; 23.7 µM (active) in [10]; 19.8 µM (active) in the test with TIMP1, TIMP1 (gene 7076). For the same compound, the AC50 is 22.6 µM (active) in [15] and 19.9 µM (active) in test [16].
As to `c1ccc2ncccc2c1`, the outcome in [1], in [2], in [3], in test [4], in test [5] and in test [7] was inactive. Further, the outcome in test [8] is “inactive”; in [9] it was “inactive”; in test [10], “inactive”; in [11], “inactive”; in the test with TIMP1, TIMP1 (gene 7076), “inactive”; in test [12] it was “inactive”. Besides, the result in [13], in [14], in test [15], in test [16] and in [17] was inactive. Further, the AC50 in test [6] was 50 µM (active).
As for `O=C(O)[C@H](O)[C@@H](O)C(=O)O`, the call in [18], in [1], in test [2], in [3], in test [4] and in [5] was inactive. The result in [6], in test [7], in [8], in test [9], in test [10] and in test [11] was inactive. Also, the outcome was “inactive” with TIMP1, TIMP1 (gene 7076); “inactive” in test [12]; “inactive” in test [15]; “inactive” in [16]; “inactive” in test [17].
